Source: PubChem (The Scripps Research Institute Molecular Screening Center)
Rows were chosen to be rich in hits. Some 2.4% of all compounds tested hit in one or more screens of this group.
M1 ag parental: counter-screen for M1 agonists: effect in parental CHO-K1 cells | Fluo-8 calcium fluorescence; scaled to maximal ATP response, vehicle zero | activation, % at 3 µM | 0.48% of 360,000 active; in the data active = activation above about 15%;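 note: untransfected CHO-K1 host cells lacking M1 receptor as counterscreen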
M1 antag: human CHRM1 antagonism. CHO-K1 hM1, Fluo-8 calcium fluorescence, ACh EC80 antagonist. 1.3% of 360,000 active. AID 588852. inhibition, % at 3 µM. P11229;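 active = percent inhibition above its own plate's cutoff, namely the mean of that plate's compound wells plus 3 SD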;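 note: peak over basal fluorescence ratio during 140 s after agonist addition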
Target sequence (P11229 whole entry, looked up): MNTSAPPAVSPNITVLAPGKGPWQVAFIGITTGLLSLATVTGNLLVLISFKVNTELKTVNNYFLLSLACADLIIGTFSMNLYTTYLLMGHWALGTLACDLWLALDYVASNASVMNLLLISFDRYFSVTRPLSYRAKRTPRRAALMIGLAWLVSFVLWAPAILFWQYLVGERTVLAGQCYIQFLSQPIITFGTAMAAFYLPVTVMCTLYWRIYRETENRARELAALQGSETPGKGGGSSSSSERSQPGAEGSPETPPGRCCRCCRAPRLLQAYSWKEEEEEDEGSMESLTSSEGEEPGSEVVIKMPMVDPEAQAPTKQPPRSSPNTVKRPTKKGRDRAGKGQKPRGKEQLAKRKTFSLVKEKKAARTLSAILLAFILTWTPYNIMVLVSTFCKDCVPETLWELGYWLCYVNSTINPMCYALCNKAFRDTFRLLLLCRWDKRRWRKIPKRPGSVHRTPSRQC
CHO-K1 Ca PAM: nonselective activator or artifact in parental CHO-K1 calcium assay; 0.02% of 360,000 active; ATP EC20, Fluo-8 calcium fluorescence; 0% at ATP EC20, 100% at ATP max; activation, % at 3 µM;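 active = activation above the run cutoff, the mean activation of all test compounds plus 3 SD, cut at about 40% in these data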;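 note: peak over basal fluorescence ratio in a 140 s read after ATP addition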
CHRM1 PAM: positive allosteric modulators of human M1 muscarinic receptor; P11229; CHO-K1 hM1, Fluo-8 calcium fluorescence, ACh EC20; 0% = ACh EC20, 100% = maximal ACh; activation, % at 3 µM; 0.088% of 360,000 active; AID 588819; in the data active = activation above about 19%, passing the limit was not always enough
CHO-K1 Ca antag: counter-screen for M1 antagonists: effect in parental CHO-K1 cells | ATP-induced calcium, Fluo-8 fluorescence | inhibition, % at 3 µM | 0.6% of 360,000 active | AID 602250;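 active = inhibition above a per-plate cutoff, the plate's mean sample inhibition plus 3 SD, cut at about 24% in these data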
M1 ag: agonists of human M1 muscarinic receptor; CHO-K1 hM1, Fluo-8 calcium fluorescence, agonist mode; 0% DMSO, 100% acetylcholine EC100; P11229; activation, % at 3 µM; AID 588814; 0.33% of 360,000 active;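 active = activation above the run's mean compound activation plus 3 SD, cut at about 16% in these data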;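 note: peak over basal fluorescence ratio within a 140 s kinetic read after compound addition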
Each line names hits and unclear results; the compound was inactive in the other large screens.

O=C(NCC1CCN(Cc2ccc(F)cc2)CC1)C1CCCN(c2ncnc3c2nc2n3CCCCC2)C1 (stereo not drawn)	M1 antag 70
O=S1(=O)CC(N2CC=CC2)CN1Cc1ccc(F)cc1 (stereo not drawn)	CHO-K1 Ca antag 29.2
Cc1noc(C)c1NC(=O)N(C)C[C@H]1OCCCC[C@@H](C)Oc2ccc(NC(=O)Nc3ccc(F)cc3)cc2C(=O)N([C@@H](C)CO)C[C@H]1C	none
Cn1nc(C(C)(C)C)cc1C(=O)N1CCCC(c2cc(C(=O)NCc3ccccc3)no2)C1 (stereo not drawn)	none
CCC(=O)c1ccc2c(c1)N(CCCN(C)C)c1ccccc1S2	M1 antag 94.4
CC(C)N1CCN(C(=O)C2CCC(=O)N(CCc3cccc(F)c3)C2)CC1 (stereo not drawn)	none
Cc1ccc(S(=O)(=O)N2CCOCC2)cc1NC(=O)COC(=O)CNC(=O)c1ccc(Oc2ccccc2)cc1	CHO-K1 Ca antag 25
CC(Oc1cccc(Cl)c1)C(=O)Nc1cc(Cl)ccc1N1CCOCC1 (stereo not drawn)	none
Cc1cccc(NC(=O)c2nc[nH]c2C(=O)N2CCC(C)CC2)c1	none
CCN(Cc1ccccc1)C(=O)COC(=O)Cc1c[nH]c2ccccc12	CHO-K1 Ca antag 25.4
CSc1ccccc1OCc1cc(C(=O)NCCn2ccnc2C)no1	none
COc1ccc(-c2cc(C(=O)N(C)Cc3ccccc3F)c3ccccc3n2)cc1OC	M1 antag 40
CC1(C)N=C(N)N=C(N)N1CCCCc1ccccc1	M1 antag 52
CCCCn1c(N)c(N(CCC(C)C)C(=O)CCN2C(=O)C3CC=CCC3C2=O)c(=O)[nH]c1=O (stereo not drawn)	none
C[C@@H]1CN([C@H](C)CO)S(=O)(=O)c2ccc(Br)cc2O[C@@H]1CN(C)C(=O)NC1CCCC1	none
NC(=O)c1cccc(-c2cnc3c(Nc4cccc(OC(F)(F)C(F)F)c4)nccn23)c1	CHO-K1 Ca antag 31
CCOC(=O)CSc1cc(C)nc2ccc(OC)cc12	CHO-K1 Ca antag 24.2
Cc1ccc(Cl)cc1N1CCN(c2cccc[n+]2C)CC1	M1 antag 47.9
O=C(COc1ccc(F)c(Cl)c1)Nc1ccc(N2CCOCC2)cc1	none
CN(CC(=O)Nc1ccc(F)c(F)c1F)C(=O)CC1CCCCC1	none
COc1ccc(NC(=O)C(NS(=O)(=O)c2cccs2)C(C)C)cc1Cl (stereo not drawn)	none
O=C(CCc1nc2ccccc2c(=O)[nH]1)Nc1ccc(Cl)c(Cl)c1	none
CC[N+]1(C)CCC(=C2c3ccccc3CC(=O)c3sccc32)CC1 (stereo not drawn)	M1 antag 98
O=C(CCN1C(=O)/C(=C\c2ccccc2)SC1=S)N1CCCCC1	M1 ag parental 15
COc1ccc(NC(=O)c2cc(C3CCCCN3S(=O)(=O)c3cn(C)cn3)on2)c(C)c1 (stereo not drawn)	none
COCCCNc1nc(SCc2ccccc2)nc2sc3c(c12)CCC3	CHO-K1 Ca antag 25
CC(C)N(C(=O)[C@H]1C[C@H](CC(=O)NCCN2CCOCC2)C(=O)N2CCc3c([nH]c4cc(CCC(=O)N(C)C)ccc34)[C@]12C)C(C)C	none
CCN(CC)C1CCN(C(=O)c2cc(COc3ccc(F)cc3Cl)on2)C1 (stereo not drawn)	M1 antag 70
OC[C@H]1O[C@@H](O[C@@H]2[C@@H](CO)O[C@@](O)(CO)[C@H]2O)[C@H](O)[C@@H](O)[C@H]1O	CHO-K1 Ca antag 27
COc1ccc(C(O)(CCc2ccccc2)CCN2CCCCC2)cc1 (stereo not drawn)	M1 antag 84
Cc1ccc(C(C)C)c(OCCNCCc2ccccc2)c1	M1 antag 30
NCC(c1ccc(Cl)cc1Cl)c1c[nH]c2ccccc12 (stereo not drawn)	M1 ag parental 15, CHO-K1 Ca antag 25
COc1ccc2cc(CN(CC3CCCO3)C(=S)NCc3ccco3)c(=O)[nH]c2c1 (stereo not drawn)	none
O=C(COC(=O)CSc1ccc(Cl)cc1)NCCc1ccccc1	none
O=C(O)c1cccc(-c2csc(C(O)c3ccccc3)n2)c1 (stereo not drawn)	none
CCOC(=O)CSc1nnc(CNc2ccc(Cl)cc2)n1Cc1ccccc1	none
CCN(CC)CCN1C(=O)C2C(C(=O)Nc3cc(C)cc(C)c3)C3C=CC2(O3)C1C(=O)NC1CCCCC1 (stereo not drawn)	none
O=C(OCC1CCCN2CCCCC12)c1ccc2c(c1)OCO2 (stereo not drawn)	M1 antag 29.1
C[C@H](CO)N1C[C@H](C)[C@@H](CN(C)S(=O)(=O)c2cn(C)cn2)Oc2ccc(NC(=O)Cc3ccccc3)cc2C1=O	none
O=C(Nc1cccc(-c2nc3ccccc3o2)c1)c1ccc(N2C(=O)C3C4C=CC(C4)C3C2=O)cc1 (stereo not drawn)	M1 antag 37
Cc1ccccc1OCC(=O)NNC(=S)NC(=O)c1ccco1	M1 ag 18
CCOC(=O)N1CCN(C(=O)CSCc2ccc(C)cc2)CC1	CHO-K1 Ca antag 26
CC(=O)NC(=S)Nc1ccc(NC(=O)c2cccnc2Cl)cc1	none
Cc1cc(C)c(S(=O)(=O)Nc2ccnc(-c3cccnc3)n2)c(C)c1	none
COc1cc(/C=N/NC(=O)c2ccncc2)ccc1OC(=O)c1cc(OC)c(OC)c(OC)c1	none
Cc1ccc(Nc2cc(C)c(O)c(C)c2)cc1	none
COc1ccc(/C=N/NC(=O)CNc2n[nH]c(=O)[nH]c2=O)cc1OC	CHO-K1 Ca antag 27
CCc1nn(C(C)C(=O)NCCN2CCN(c3cccc(C)c3C)CC2)c(=O)c2cc3occc3n12 (stereo not drawn)	none
Cc1ccc(NS(=O)(=O)c2ccc(C(=O)NCc3ccccn3)cc2)cc1	M1 ag parental 19.0, M1 ag 28.2
CN(C)c1ccc(/C=C/c2nc3ccccc3c(=O)n2-c2ccc(C(=O)O)cc2)cc1	M1 ag parental 17, M1 antag 39, M1 ag 70
CCCCCCn1c(CN2CCN(CCO)CC2)nc2c1c(=O)n(C)c(=O)n2C	CHO-K1 Ca antag 24.0
CSCCC(=O)N(C)CC1CCCN(CCc2cccc(C(F)(F)F)c2)C1 (stereo not drawn)	M1 antag 37
CC(=O)C[C@H](O)CC(=O)[C@H]1OC(=O)[C@H](C)C/C=C\Cc2ccccc21	none
CCC(C)(C)c1nnc(NC(=O)C2CC(=O)N(CCc3ccc(F)cc3)C2)s1 (stereo not drawn)	none
O=C(C[n+]1cc(-c2ccccc2)n2c1CCCCC2)c1ccc(Cl)cc1	none
CC1CCCN(Cc2ccc(OCc3ccccc3)cc2)C1 (stereo not drawn)	M1 antag 72.6
COc1ccc(Cl)cc1NC(=O)CN1CCN(S(=O)(=O)N2CCCCC2)CC1	none
CCCC(=O)Nc1cc(C(=O)O)ccc1Sc1ccccc1	none
Nc1cccc2c1C(=O)N(C(=O)c1cccc(S(=O)(=O)N3CCCCCC3)c1)C2=O	CHO-K1 Ca antag 28
Cc1c(C(=O)OC(C)C(C)C[N+](C)(C)C)oc2ccccc12 (stereo not drawn)	M1 antag 99
NC(=O)c1cnc(Cc2c[nH]c3ccccc23)c(I)c1	none
